Inconclusive results are not listed. The source made the active and inactive calls. Calls come from the whole dose curve; as a rule, active = well fitted cell-killing curve with a large enough effect in the repeat runs; inconclusive = weak or mixed curves, or effect the other way; inactive = flat fitted curve, though single readings scatter.

The source of these data is PubChem BioAssay (Tox21).
% is set by controls: 0 for no effect and ±100 for the full control effect.

The first assay in a line: cAMP Responsive Elements (CRE) small molecule antagonists, cell-based qHTS assay: qHTS cell viability counter screen (AID 2060913). Note: nearly all actives have a fitted effect of over 40% in size. The note with it: CRE-bla HEK293T viability, CellTiter-Glo luminescence, 5 h; series mostly up to 92.4 µM; viability change, negative = cytotoxic: at the top concentration. The method in brief:
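CRE-bla HEK293T cells were seeded in assay medium with 10% dialyzed FBS, incubated 18 hrs at 37 C, then exposed to compounds plus 0.25 uM final NKH477 for 3 hrs. Viability was read by CellTiter-Glo luminescence after 30 min, in the same wells.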
A general note: qHTS replaces the single test concentration by a dilution series.
`O=C(O)Cc1ccccc1Nc1c(Cl)cccc1Cl`: the Potency entry is “inactive”.

Consider `CCC(C)N` (stereo not given), for which the “viability change, negative = cytotoxic” value is -8.78% (inactive).

Consider `OCCCCCO`, for which the “viability change, negative = cytotoxic” value was 0.753% (inactive).

As for `CC(O)CC(C)O` (stereo not given), the “viability change, negative = cytotoxic” value was 8.14% (inactive).

On to `CC(C)=CCC[C@](C)(O)[C@@H]1CC=C(C)CC1`, for which the “viability change, negative = cytotoxic” value is -8.62% (inactive).

With `c1ccc2c(c1)[nH]c1ccccc12`, the Potency entry was “inactive”.

With `NC(Cc1c[nH]c2ccccc12)C(=O)O` (stereo not given), the “viability change, negative = cytotoxic” value is 16.1% [at 42.5 µM] (inactive).

With `CC(=O)CC(C)(C)O`, the Potency entry was “inactive”.

For `CC(=O)OCc1ccccc1`, the “viability change, negative = cytotoxic” value was 2.9% (inactive).

As to `CN(C)CCOC1=Cc2ccccc2Sc2ccc(Cl)cc21`, the “viability change, negative = cytotoxic” value is -1.17% [at 42.5 µM] (inactive).

Consider `Cc1ccc(OC(=O)CC(C)C)cc1`, for which the “viability change, negative = cytotoxic” value was 3.87% (inactive).

Turning to `CCCC(=O)C(C)=O`, the “viability change, negative = cytotoxic” value was 4.18% (inactive).

Turning to `c1ccc(Nc2ccccc2)cc1`, the Potency result is “inactive”.

Consider `O=C(O)c1ccccc1S`, for which the “viability change, negative = cytotoxic” value is 9.07% [at 42.5 µM] (inactive).

In the case of `COCCOC(=O)C1=C(C)NC(C)=C(C(=O)OC/C=C/c2ccccc2)C1c1cccc([N+](=O)[O-])c1` (stereo not given), the “viability change, negative = cytotoxic” value is -3.8% [at 42.5 µM] (inactive).

In the case of `CC(C(=O)O)c1cccc(C(=O)c2ccccc2)c1` (stereo not given), the Potency entry is “inactive”.

As to `CCC(CC)CO`, the “viability change, negative = cytotoxic” value is 10.4% (inactive).

As to `NC/C=C/C(=O)O`, the “viability change, negative = cytotoxic” value was -3.05% [at 42.5 µM] (inactive).

With `C1=C\CC/C=C\CC/1`, the “viability change, negative = cytotoxic” value was -9.46% (inactive).

On to `c1ccc(CNc2ncnc3nc[nH]c23)cc1`, for which the “viability change, negative = cytotoxic” value was -6.88% (inactive).

On to `Cc1ccc(C(=O)O)o1`, for which the Potency result is “inactive”.

Consider `C=C(C)C(=O)OCCOC(=O)CC(C)=O`, for which the “viability change, negative = cytotoxic” value is -8.49% (inactive).

For `O=C(O)/C=C/c1ccc(/C=C/C(=O)O)cc1`, the “viability change, negative = cytotoxic” value was -7.81% [at 42.5 µM] (inactive).

For `O=C1c2ccccc2C(=O)N1CCl`, the “viability change, negative = cytotoxic” value was 4.97% (inactive).

Take `CCc1oc2ccccc2c1C(=O)c1cc(Br)c(O)c(Br)c1`: the “viability change, negative = cytotoxic” value is -7.47% [at 42.5 µM] (inactive).

For the compound `CCOC(=O)c1ccc(N)cc1`, the Potency result is “inactive”.

`CCc1ccc(O)cc1`: the Potency result was “inactive”.

Consider `Cc1cccc(C)c1NC(=O)CN(CC(=O)O)CC(=O)O`, for which the “viability change, negative = cytotoxic” value is 0.362% [at 42.5 µM] (inactive).

Consider `CCOC(=O)[C@H](CCc1ccccc1)N[C@H]1CCc2ccccc2N(CC(=O)O)C1=O`, for which the “viability change, negative = cytotoxic” value is 7.23% [at 42.5 µM] (inactive).

In the case of `CC(O)CNCC(C)O` (stereo not given), the Potency entry is “inactive”.

On to `CCCCCCCCCCCCN1CCCCCC1=O`, for which the “viability change, negative = cytotoxic” value is 5.62% (inactive).

As to `COC(C)=O`, the “viability change, negative = cytotoxic” value was 15.2% (inactive).

As to `COc1ccc(C(=O)c2ccccc2)c(O)c1`, the Potency entry was “inactive”.

In the case of `Cc1nc2sccn2c(=O)c1CCN1CCC(=C(c2ccc(F)cc2)c2ccc(F)cc2)CC1`, the “viability change, negative = cytotoxic” value was -13.5% [at 42.5 µM] (inactive).

On to `CC1=C(C)S(=O)(=O)CCS1(=O)=O`, for which the Potency entry is “inactive”.

Consider `CC/C=C\CCOC(C)=O`, for which the “viability change, negative = cytotoxic” value is -0.105% (inactive).

As to `CCC(C(=O)NC(N)=O)c1ccccc1` (stereo not given), the “viability change, negative = cytotoxic” value is 1.65% (inactive).

Turning to `CC(C=O)c1ccccc1` (stereo not given), the “viability change, negative = cytotoxic” value was 3.37% (inactive).

For `Cc1cc(C)c(O)c(C)c1`, the Potency result is “inactive”.

`CC[N+](CC)(CC(=O)Nc1c(C)cccc1C)Cc1ccccc1`: the Potency result was “inactive”.

A short description of the next assay: cAMP Responsive Elements (CRE) small molecule agonists, cell-based qHTS assay: qHTS cell viability counter screen (AID 2060914). Note: nearly all actives have a fitted effect of over 50% in size. Conditions: CRE-bla HEK293T viability, CellTiter-Glo luminescence, 5 h; series mostly up to 92.4 µM; activity change, negative = cytotoxicity: at the top concentration. In a few lines:
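Cytotoxicity was measured as ATP luminescence (CellTiter-Glo, 30 min at room temperature) in the same wells as the CRE-bla FRET read-out. HEK293T CRE-bla cells had 3 h compound exposure at 37C/5% CO2.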
For `O=C(O)Cc1ccccc1Nc1c(Cl)cccc1Cl`, the Potency entry was “inactive”.

On to `CCC(C)N` (stereo not given), for which the “activity change, negative = cytotoxicity” value was -11.4% (inactive).

Consider `OCCCCCO`, for which the “activity change, negative = cytotoxicity” value was 3.56% (inactive).

Consider `CC(O)CC(C)O` (stereo not given), for which the “activity change, negative = cytotoxicity” value is 4.01% (inactive).

Turning to `CC(C)=CCC[C@](C)(O)[C@@H]1CC=C(C)CC1`, the “activity change, negative = cytotoxicity” value is -0.256% (inactive).

Consider `c1ccc2c(c1)[nH]c1ccccc12`, for which the Potency entry is “inactive”.

Take `NC(Cc1c[nH]c2ccccc12)C(=O)O` (stereo not given): the “activity change, negative = cytotoxicity” value is 12.7% [at 42.5 µM] (inactive).

Consider `CC(=O)CC(C)(C)O`, for which the Potency result was “inactive”.

Consider `CC(=O)OCc1ccccc1`, for which the Potency entry was “inactive”.

Regarding `CN(C)CCOC1=Cc2ccccc2Sc2ccc(Cl)cc21`, the “activity change, negative = cytotoxicity” value is 13.3% [at 42.5 µM] (inactive).

For `Cc1ccc(OC(=O)CC(C)C)cc1`, the “activity change, negative = cytotoxicity” value was 0.0323% (inactive).

Turning to `CCCC(=O)C(C)=O`, the “activity change, negative = cytotoxicity” value was 13.1% (inactive).

On to `c1ccc(Nc2ccccc2)cc1`, for which the Potency entry was “inactive”.

As for `O=C(O)c1ccccc1S`, the “activity change, negative = cytotoxicity” value is 5.83% [at 42.5 µM] (inactive).

With `COCCOC(=O)C1=C(C)NC(C)=C(C(=O)OC/C=C/c2ccccc2)C1c1cccc([N+](=O)[O-])c1` (stereo not given), the “activity change, negative = cytotoxicity” value was 1.73% [at 42.5 µM] (inactive).

Take `CC(C(=O)O)c1cccc(C(=O)c2ccccc2)c1` (stereo not given): the Potency result was “inactive”.

On to `CCC(CC)CO`, for which the “activity change, negative = cytotoxicity” value was 9.45% (inactive).

On to `NC/C=C/C(=O)O`, for which the “activity change, negative = cytotoxicity” value was -3.31% [at 42.5 µM] (inactive).

For the compound `C1=C\CC/C=C\CC/1`, the “activity change, negative = cytotoxicity” value was 15.7% (inactive).

As to `c1ccc(CNc2ncnc3nc[nH]c23)cc1`, the “activity change, negative = cytotoxicity” value is 4.76% (inactive).

In the case of `Cc1ccc(C(=O)O)o1`, the Potency result is “inactive”.

Take `C=C(C)C(=O)OCCOC(=O)CC(C)=O`: the “activity change, negative = cytotoxicity” value was 12.9% (inactive).

For the compound `O=C(O)/C=C/c1ccc(/C=C/C(=O)O)cc1`, the “activity change, negative = cytotoxicity” value is -0.798% [at 42.5 µM] (inactive).

Consider `O=C1c2ccccc2C(=O)N1CCl`, for which the “activity change, negative = cytotoxicity” value is -9.76% (inactive).

Turning to `CCc1oc2ccccc2c1C(=O)c1cc(Br)c(O)c(Br)c1`, the “activity change, negative = cytotoxicity” value is -6.2% [at 42.5 µM] (inactive).

`CCOC(=O)c1ccc(N)cc1`: the Potency result is “inactive”.

With `CCc1ccc(O)cc1`, the “activity change, negative = cytotoxicity” value was -4.59% (inactive).

Regarding `Cc1cccc(C)c1NC(=O)CN(CC(=O)O)CC(=O)O`, the “activity change, negative = cytotoxicity” value is -0.393% [at 42.5 µM] (inactive).

As to `CCOC(=O)[C@H](CCc1ccccc1)N[C@H]1CCc2ccccc2N(CC(=O)O)C1=O`, the “activity change, negative = cytotoxicity” value is 10.7% [at 42.5 µM] (inactive).

Take `CC(O)CNCC(C)O` (stereo not given): the Potency entry was “inactive”.

With `CCCCCCCCCCCCN1CCCCCC1=O`, the “activity change, negative = cytotoxicity” value is -11.2% (inactive).

For the compound `COC(C)=O`, the “activity change, negative = cytotoxicity” value was -0.159% (inactive).

Turning to `COc1ccc(C(=O)c2ccccc2)c(O)c1`, the Potency entry is “inactive”.

In the case of `Cc1nc2sccn2c(=O)c1CCN1CCC(=C(c2ccc(F)cc2)c2ccc(F)cc2)CC1`, the “activity change, negative = cytotoxicity” value is -7.82% [at 42.5 µM] (inactive).

`CC1=C(C)S(=O)(=O)CCS1(=O)=O`: the Potency entry was “inactive”.

With `CC/C=C\CCOC(C)=O`, the “activity change, negative = cytotoxicity” value was -1.22% (inactive).

As for `CCC(C(=O)NC(N)=O)c1ccccc1` (stereo not given), the “activity change, negative = cytotoxicity” value was 2.82% (inactive).

In the case of `CC(C=O)c1ccccc1` (stereo not given), the “activity change, negative = cytotoxicity” value was 0.589% (inactive).

As for `Cc1cc(C)c(O)c(C)c1`, the Potency entry was “inactive”.

As for `CC[N+](CC)(CC(=O)Nc1c(C)cccc1C)Cc1ccccc1`, the Potency entry was “inactive”.
